From PubChem BioAssay AID652015 (National Center for Advancing Translational Sciences (NCATS), 2013)
Records with an inconclusive call do not appear. A number with no mark means an inactive call. The source made the active and inactive calls. Calls follow the shape of the dose curve; as a rule, active = well fitted inhibition curve with a large enough effect; inconclusive = small, poorly fitted or top-dose-only effect; inactive = no such curve, though single readings can be large or run the other way.

target: Coelenterazine h 2-monooxygenase (Renilla reniformis) (UniProt P27652); assay: qHTS Assay for Inhibitors of Sea Pansy Luciferase from the GSK Published Protein Kinase Inhibitor Set; conditions: purified Renilla luciferase, luminescence; series mostly up to 57.5 µM; activity change, negative = inhibition: at the top concentration
Sequence (P27652 whole entry, looked up): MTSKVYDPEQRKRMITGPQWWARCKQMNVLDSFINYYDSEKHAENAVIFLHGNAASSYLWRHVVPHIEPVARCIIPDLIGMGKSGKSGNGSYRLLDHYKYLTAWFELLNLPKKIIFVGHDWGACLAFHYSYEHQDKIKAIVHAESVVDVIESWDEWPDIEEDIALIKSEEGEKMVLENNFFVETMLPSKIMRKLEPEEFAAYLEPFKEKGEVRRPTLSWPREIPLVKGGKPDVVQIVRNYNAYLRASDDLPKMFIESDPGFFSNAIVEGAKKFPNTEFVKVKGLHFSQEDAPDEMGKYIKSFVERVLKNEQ
Procedure, shortened: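 qHTS (roughly 60 uM down to 300 pM) against 1 nM Renilla luciferase, substrate coelenterazine h 5 uM, Tris acetate pH 7.5 buffer with NaCl, Tween-20 and BSA. Luminescence measured after an average 2 min incubation.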
Potency is read from the fitted curve at half-maximal effect.

Row | Compound | activity change, negative = inhibition | Potency
1 | COc1ccc2cc(-c3c(-c4ccncc4)nc(-c4ccc(S(C)=O)cc4)n3C)ccc2c1 (centres undefined) | 17.1% | –
2 | CN(C)CCCNc1nccc(-c2c(-c3ccc(F)cc3)nn3cc(C(F)(F)F)ccc23)n1 | 8.87% | –
3 | COc1cc(N2CCN(C(C)C)CC2)ccc1Nc1nc(Nc2ccc(F)cc2C(=O)NCC(O)CO)c2cc[nH]c2n1 (centres undefined) | 29.4% | –
4 | CC(C)(C)c1ccc(Oc2nccc(-c3c(-c4ccc(F)cc4)ncn3C3CCNCC3)n2)cc1 | 31.2% | –
5 | O=C(Nc1ccc(Oc2ccc3nc(NC(=O)c4ccccc4)[nH]c3c2)cc1)Nc1cc(C(F)(F)F)ccc1F | 4.44% | –
6 | Cc1nnc(-c2ccc(C)c(-c3ccc(C(=O)Nc4cccc(C#N)c4)cc3)c2)o1 | 10.9% | –
7 | CCOc1ccc2c(-c3ccnc(Nc4cc(OC)cc(C(F)(F)F)c4)n3)cnn2n1 | 39.9% | –
8 | FC(F)(F)CNc1nccc(-c2cnn3ncccc23)n1 | 64.1% | –
9 | NC(=O)Cc1ccccc1Oc1nccc(-c2c(-c3ccc(F)cc3)ncn2C2CCNCC2)n1 | 36.4% | –
10 | CN(C)CCNC(=O)Nc1ccc(N(C)c2ccnc(Nc3ccc(CS(C)(=O)=O)cc3)n2)cc1 | 20.8% | –
11 | CC1=C(C(=O)Nc2ccc3[nH]ncc3c2)C(c2ccc(Cl)c(Cl)c2)CC(=O)N1 (centres undefined) | 19.5% | –
12 | CS(=O)(=O)CCNCc1ccc(-c2ccc3ncnc(Nc4ccc(OCc5ccccc5)c(Cl)c4)c3c2)o1 | 19% | –
13 | COc1cc(C)c(NC(=O)CN(C)C)cc1Nc1nc(Nc2cccc(F)c2C(N)=O)c2cc[nH]c2n1 | 9.98% | –
14 | Fc1ccc(-c2cc(-c3cn[nH]c3-c3ccccn3)ccn2)cc1 | 38.8% | –
15 | COC(=O)Nc1nc2ccc(Oc3cccc(NC(=O)Nc4cc(C(F)(F)F)ccc4F)c3)cc2[nH]1 | 40.9% | –
16 | NS(=O)(=O)c1ccc(Nc2ncc(-c3ccccc3)o2)cc1 | 12.6% | –
17 | COc1ccc2cc(-c3c(-c4ccncc4)nc(-c4ccc(S(C)(=O)=O)cc4C)n3C)ccc2c1 | -10.9% | –
18 | NS(=O)(=O)c1ccc(Nc2cc(-c3cccc(O)c3)[nH]n2)cc1 | 3.85% | –
19 | CCn1c(-c2nonc2N)nc2ccncc21 | 12.6% | –
20 | O=C(Nc1ccc(Oc2ccc3nc(NC(=O)c4ccco4)[nH]c3c2)cc1)Nc1cc(C(F)(F)F)ccc1F | 10.1% | –

Row | Compound | activity change, negative = inhibition | Potency
21 | Cc1ccc(C(=O)NC2CCCCC2)cc1-c1ccc(C(=O)NCC2CC2)cc1 | 8.65% | –
22 | Cc1ccc2c(-c3ccnc(Nc4cccc(C(F)(F)F)c4)n3)c(-c3ccccc3)nn2n1 | 9.89% | –
23 | CS(=O)(=O)CCNCc1ccoc1-c1ccc2ncnc(Nc3ccc(OCc4ccccc4)cc3)c2c1 | 39.4% | –
24 | c1ccc(Nc2ncc(-c3ccccc3)o2)cc1 | 5.69% | –
25 | FC(F)(F)c1ccc(-c2nn3ncccc3c2-c2ccnc(Nc3ccc4c(c3)OCCO4)n2)cc1 | 43% | –
26 | CCNC(=O)OC1CNC(C#Cc2cc3ncnc(Nc4ccc(OCc5cccc(F)c5)c(Cl)c4)c3s2)C1 (centres undefined) | 39.2% | –
27 | O=C(OC1CNC(C#Cc2cc3ncnc(Nc4ccc(OCc5cccc(F)c5)c(Cl)c4)c3s2)C1)N1CCOCC1 (centres undefined) | 25.9% | –
28 | COc1ccc(COc2ccc(Cc3cnc(N)nc3N)cc2OC)cc1 | 52.5% | –
29 | CCS(=O)(=O)c1ccc(OC)c(Nc2ncc(-c3cccc(C(C)=O)c3)o2)c1 | 5.78% | –
30 | CN(C)c1ccc2[nH]c(O)c(C=Nc3ccc(S(N)(=O)=O)cc3)c2c1 | – | 5.8 µM (active)
31 | COc1ccc(-c2cc3c(N)ncnc3o2)cc1 | 37.2% | –
32 | Fc1cccc(COc2ccc(Nc3ncnc4sc(-c5ccco5)cc34)cc2Cl)c1 | 45.2% | –
33 | NC(=O)c1ccc(-c2nc(-c3ccc4c(c3)OCO4)c(-c3ccccn3)[nH]2)cc1 | 0.676% | –
34 | CCS(=O)(=O)c1ccc(OC)c(Nc2ncc(-c3cccc(-c4ccccc4F)c3)o2)c1 | 11.3% | –
35 | Cn1c(-c2nonc2N)nc2cnccc21 | 13% | –
36 | O=C(Nc1n[nH]c2cc(-c3cc(F)ccc3F)ccc12)C1CC1 | 12.6% | –
37 | CCn1c(-c2nonc2N)nc2c(C#CC(C)(C)O)nc(CN3CCCC3)cc21 | 21.5% | –
38 | CCc1nn2ncccc2c1-c1ccnc(NC2CC2)n1 | 32.9% | –
39 | COc1ccc(Nc2ncc(-c3ccccc3)o2)cc1OC | 2.7% | –
